An excerpt weighted towards active compounds, which were near 4.1% of everything screened.
DAX1 inh-1: inhibits human nuclear receptor DAX1. P51843. HEK293 Gal4-DAX1 luciferase reporter, luminescence. inhibition, % at 6.75 µM. 340,000 compounds, 0.99% hits. AID 504766;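 active means inhibition above the mean over all tested compounds plus 3 SD, cut at about 4.2% in these data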;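 further: 0% = DAX1-transfected cells with DMSO and 100% = empty-vector control cells with DMSO; inhibition shows as a rise in luminescence from relieved DAX1 repression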
Target sequence (P51843 207-470 limits assumed): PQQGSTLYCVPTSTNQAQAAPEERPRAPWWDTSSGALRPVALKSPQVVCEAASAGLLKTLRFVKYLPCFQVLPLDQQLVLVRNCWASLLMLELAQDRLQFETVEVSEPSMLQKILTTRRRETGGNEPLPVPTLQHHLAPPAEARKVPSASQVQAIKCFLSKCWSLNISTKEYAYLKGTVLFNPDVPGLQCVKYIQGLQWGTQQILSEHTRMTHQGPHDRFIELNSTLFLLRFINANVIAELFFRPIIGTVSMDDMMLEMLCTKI
ssDAF12 agonist: activators of S. stercoralis DAF-12 nuclear receptor | 370,000 compounds, 1% hits | activation, % at 6.8 µM | HEK293 ssDAF-12/GRIP1 lit1-tk-luc reporter, luminescence; % of 3 µM dafachronic acid response;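 active means activation above the mean over all tested compounds plus 3 SD, cut at about 0.9% in these data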;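 further: 0% = DMSO-only wells and 100% = 3 µM delta7-dafachronic acid wells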
hgDAF12 agonist: agonists of H. glycines DAF-12 nuclear receptor; HEK293 GAL4-hgDAF12 UAS-luciferase reporter, agonist luminescence; normalized to butyrate control; 370,000 compounds, 1.8% hits; activation, % at 6.8 µM; AID 687014;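 active means activation above a cutoff set at the mean of all screened compounds plus 3 SD, cut at about 10% in these data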;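 further: 0% = DMSO wells and 100% = sodium butyrate wells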
DAX1 inh-2: inhibitors of DAX1 repression of SF-1 activated StAR promoter; HEK293T StAR-luciferase reporter, SF-1/DAX-1 repression relief; inhibition, % at 6.8 µM; 370,000 compounds, 1.1% hits;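 active means inhibition above the mean over all tested compounds plus 3 SD, cut at about 3.6% in these data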;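 further: 0% = DAX-1 cells with DMSO and 100% = cells lacking DAX-1 with DMSO; higher inhibition means more luminescence from relief of DAX-1 repression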
hcDAF12 agonist: H. contortus DAF-12 activation, primary screen; HEK293 hcDAF-12 lit1-tk-luc reporter, luminescence; 0% DMSO, 100% Δ7-dafachronic acid; activation, % at 6.8 µM; 370,000 compounds, 1.4% hits; AID 652067;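 active means activation above the mean of all tested compounds plus 3 SD, cut at about 5.5% in these data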;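 further: 100% = response to 3 µM Δ7-dafachronic acid high control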
Starred values were filed as active, the others as inactive.

Results for O=C1c2ccccc2[C@@H]2Cc3csc[n+]3[C@H]12 ?
ssDAF12 agonist: -0.3; hgDAF12 agonist: -2.2; DAX1 inh-2: -0.6; hcDAF12 agonist: 1.0

How did C#CCSc1nnc(-c2ccc([N+](=O)[O-])cc2)o1 do in these assays?
DAX1 inh-1: -1.4; ssDAF12 agonist: -1.2; hgDAF12 agonist: 12.1*; DAX1 inh-2: 2.1; hcDAF12 agonist: 0.2

How did CCOc1ccc(C(=O)Nc2c(C(=O)N3CCC(N4CCCCC4)CC3)oc3ccccc23)cc1 do in these assays?
DAX1 inh-1: 0.7; ssDAF12 agonist: -1.5; hgDAF12 agonist: -0.1; DAX1 inh-2: 4.0*; hcDAF12 agonist: -0.6

How did COc1oc(-c2ccccc2)nc1C(F)(F)F do in these assays?
DAX1 inh-1: 4.3*; ssDAF12 agonist: -0.1; hgDAF12 agonist: -0.1; DAX1 inh-2: 0.8; hcDAF12 agonist: -1.3

How did Cc1cc2ncc(-c3ccc(Cl)cc3)c(N)n2n1 do in these assays?
DAX1 inh-1: 0.8; ssDAF12 agonist: -0.3; hgDAF12 agonist: 7.6; DAX1 inh-2: 4.0*; hcDAF12 agonist: 0.3

What do the screens show for `Oc1ccc(-c2nc3ccccn3c2NCc2ccco2)cc1`?
DAX1 inh-1: 4.3*; ssDAF12 agonist: -0.5; hgDAF12 agonist: 5.9; DAX1 inh-2: -0.4; hcDAF12 agonist: -0.4

How did O=C(Cn1c(=O)n(Cc2ccco2)c(=O)c2ccccc21)Nc1cccc(Cl)c1 do in these assays?
DAX1 inh-1: 1.5; ssDAF12 agonist: -1.1; hgDAF12 agonist: 11.2*; DAX1 inh-2: 0.0; hcDAF12 agonist: 1.5

What do the screens show for `COc1ccc(OC)c(S(=O)(=O)N2CCCCC2C(=O)N2CCN(c3ccc(F)cc3)CC2)c1` (stereo unspecified)?
ssDAF12 agonist: -1.9; hgDAF12 agonist: -3.2; DAX1 inh-2: -1.7; hcDAF12 agonist: -3.3

How did CCC(=O)Nc1ccc2oc(-c3ccccc3Br)nc2c1 do in these assays?
DAX1 inh-1: 3.9; ssDAF12 agonist: -0.3; hgDAF12 agonist: 11.0*; DAX1 inh-2: 3.1; hcDAF12 agonist: 1.8

How did O=C(/C=C/c1c(F)cccc1Cl)Nc1ccc(S(=O)(=O)Nc2ncccn2)cc1 do in these assays?
DAX1 inh-1: 0.3; ssDAF12 agonist: -0.2; hgDAF12 agonist: 1.8; DAX1 inh-2: 1.5; hcDAF12 agonist: 2.1

How did Cc1ccc(/C(O)=C2\C(=O)C(=O)N(CCN(C)C)C2c2ccccc2F)cc1 (stereo unspecified) do in these assays?
DAX1 inh-1: 4.6*; ssDAF12 agonist: -1.3; hgDAF12 agonist: -0.8; DAX1 inh-2: -0.7; hcDAF12 agonist: -1.2

What do the screens show for `OC[C@@H]1CN(Cc2ccc(Cl)cc2)C[C@H](n2cnc3c(N4CCN(c5ccccc5)CC4)ncnc32)O1`?
ssDAF12 agonist: -0.7; hgDAF12 agonist: -4.0; DAX1 inh-2: -3.5; hcDAF12 agonist: -0.6

How did CC1CCC/C(=N\NC(=O)Nc2ccccc2)C1 (stereo unspecified) do in these assays?
DAX1 inh-1: 4.8*; ssDAF12 agonist: -1.1; hgDAF12 agonist: 3.5; DAX1 inh-2: 0.5; hcDAF12 agonist: 4.1

Results for CC(=O)c1sc(NC(=O)c2ccc(Cn3cc(Br)cn3)o2)nc1C ?
DAX1 inh-1: 0.4; ssDAF12 agonist: -1.5; hgDAF12 agonist: -0.6; DAX1 inh-2: 0.9; hcDAF12 agonist: -0.9

What do the screens show for `Cc1ccc(S(=O)(=O)NC(=O)C2(C)CCN2C(=O)C2CCCCC2)cc1` (stereo unspecified)?
ssDAF12 agonist: -0.9; hgDAF12 agonist: -1.6; DAX1 inh-2: 1.2; hcDAF12 agonist: -1.2

How did Cc1ccc(C(=O)NC(=S)NCC2CCCO2)cc1Br (stereo unspecified) do in these assays?
DAX1 inh-1: 1.6; ssDAF12 agonist: -0.4; hgDAF12 agonist: 9.6; DAX1 inh-2: 1.3; hcDAF12 agonist: 5.7*

Results for CC(NC(=O)CCN1C(=O)c2ccccc2C1=O)c1ccccc1 (stereo unspecified) ?
DAX1 inh-1: 4.5*; ssDAF12 agonist: -1.4; hgDAF12 agonist: 0.2; DAX1 inh-2: -0.3; hcDAF12 agonist: 1.7

How did COc1ccccc1NC(=O)N(C)C[C@@H]1OCc2cn(nn2)CCCC(=O)N([C@@H](C)CO)C[C@H]1C do in these assays?
DAX1 inh-1: -0.2; ssDAF12 agonist: 0.9*; hgDAF12 agonist: -1.1; DAX1 inh-2: 1.3; hcDAF12 agonist: 2.1

Results for C#CCCN([C@@H](CC(C)C)C(=O)OC)S(=O)(=O)c1ccccc1Br ?
ssDAF12 agonist: -1.4; hgDAF12 agonist: -0.3; DAX1 inh-2: -0.4; hcDAF12 agonist: -1.4

What do the screens show for `CNS(=O)(=O)c1cccc(C(=O)OCC(=O)Nc2ccc(-c3nc4ccc(C)cc4s3)cc2)c1`?
DAX1 inh-1: 2.4

What do the screens show for `O=C(Nc1nccs1)c1ccc(Cl)nc1`?
DAX1 inh-1: -0.7; ssDAF12 agonist: -0.2; hgDAF12 agonist: 3.4; DAX1 inh-2: 0.0; hcDAF12 agonist: 5.9*

Results for CN(C)c1ccc(-c2ccccc2)nn1 ?
DAX1 inh-1: 1.3; ssDAF12 agonist: 0.4; hgDAF12 agonist: 8.2; DAX1 inh-2: 3.8*; hcDAF12 agonist: 2.8

Results for O=C(Nc1ccc2ccccc2c1)c1ccc2[nH]c(=O)c(=O)[nH]c2c1 ?
DAX1 inh-1: 0.8; ssDAF12 agonist: 0.2; hgDAF12 agonist: 2.4; DAX1 inh-2: 0.6; hcDAF12 agonist: 6.1*

Results for CC(C)(C)c1ccc(C(=O)Nc2cc(Cl)c(Cl)cc2C(=O)O)cc1 ?
ssDAF12 agonist: -1.6; hgDAF12 agonist: -1.9; hcDAF12 agonist: 2.3

How did O=C(CSCc1ccc(C(=O)O)cc1)Nc1ccccc1 do in these assays?
DAX1 inh-1: 5.1*; ssDAF12 agonist: -1.4; hgDAF12 agonist: -0.6; DAX1 inh-2: 0.1; hcDAF12 agonist: -1.1

What do the screens show for `O=C(NCc1ccccc1Cl)c1cc2ccccc2oc1=O`?
DAX1 inh-1: 0.6; ssDAF12 agonist: -0.8; hgDAF12 agonist: 0.7; DAX1 inh-2: -0.2; hcDAF12 agonist: -0.4

What do the screens show for `O=C(Nc1ccc(Cl)c(Cl)c1)Nc1ccccc1O`?
DAX1 inh-1: 1.9; ssDAF12 agonist: 0.0; hgDAF12 agonist: 10.3; DAX1 inh-2: 1.4; hcDAF12 agonist: 5.5

What do the screens show for `O=C1C(C2=NC(c3ccccn3)C3C(=O)N(c4ccccc4)C(=O)C23)=C(O)c2ccccc21` (stereo unspecified)?
DAX1 inh-1: 4.3*; ssDAF12 agonist: -1.1; hgDAF12 agonist: -1.2; DAX1 inh-2: 0.5; hcDAF12 agonist: -1.5

How did O=C(CNC(=O)c1ccccc1)OC(C(=O)O)c1ccc(F)cc1 (stereo unspecified) do in these assays?
DAX1 inh-1: 0.0; ssDAF12 agonist: -1.0; hgDAF12 agonist: -1.1; DAX1 inh-2: -1.0; hcDAF12 agonist: -0.4

What do the screens show for `COc1cc(-n2c(C)nc3cc(C(=O)N4CCCC4)ccc32)cc(OC)c1OC`?
ssDAF12 agonist: -0.7; hgDAF12 agonist: 0.2; DAX1 inh-2: 1.0; hcDAF12 agonist: -3.2

What do the screens show for `CS(=O)(=O)Cc1ccc(C(=O)NC2CCN(Cc3ccccc3)C2)cc1` (stereo unspecified)?
DAX1 inh-1: 4.2*; ssDAF12 agonist: -0.5; hgDAF12 agonist: -0.5; DAX1 inh-2: 0.8; hcDAF12 agonist: 1.1
